Shown are actives, neighbours in structure and some others; about 2.8% of the full set was active somewhere.
ERb coact inh: ER-beta (human) coactivator binding inhibition; hit rate 1.3% among 86,000; TR-FRET ER-beta LBD / SRC1-Cy5 peptide binding; receptor agonist-loaded with 1 µM estradiol; inhibition, % at 25.6 µM;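 active = compounds whose percent inhibition of the receptor-coactivator binding signal exceeds about 50% in the single-dose screen, limit read from the data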;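 note: 0% = receptor plus peptide wells without compound and 100% = peptide-only wells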
Target sequence (Q92731 whole entry, looked up, the tested form may be a part): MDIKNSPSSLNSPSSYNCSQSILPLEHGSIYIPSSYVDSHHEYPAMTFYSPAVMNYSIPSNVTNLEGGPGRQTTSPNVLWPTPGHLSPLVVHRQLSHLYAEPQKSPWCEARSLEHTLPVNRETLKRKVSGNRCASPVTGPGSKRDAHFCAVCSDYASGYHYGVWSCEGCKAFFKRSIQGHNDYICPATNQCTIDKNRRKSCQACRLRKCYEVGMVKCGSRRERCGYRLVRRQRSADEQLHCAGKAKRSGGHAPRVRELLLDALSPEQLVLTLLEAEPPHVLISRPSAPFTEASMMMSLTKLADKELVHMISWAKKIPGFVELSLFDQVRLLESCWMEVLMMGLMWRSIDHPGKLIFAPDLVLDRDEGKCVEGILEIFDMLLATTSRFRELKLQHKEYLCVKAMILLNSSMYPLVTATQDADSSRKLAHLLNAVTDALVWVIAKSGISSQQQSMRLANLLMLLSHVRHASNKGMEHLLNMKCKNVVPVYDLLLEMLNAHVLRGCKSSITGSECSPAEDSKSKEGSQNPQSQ
Smad3 inh: blocks human Smad3 binding to FoxH1 peptide; P84022; TR-FRET Smad3/Dy647-FoxH1 peptide binding, europium anti-His; inhibition, % at 25 µM; hit rate 0.29% among 88,000; AID 630;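 active = compounds that reduce the energy-transfer binding signal between the protein and its labelled peptide by more than half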;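 note: 0% = Smad3 plus labelled peptide maximal FRET and 100% = peptide-only background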
MRP-1 activ: MRP-1 activation; H69AR cells + doxorubicin, viability rescue, CellTiter-Glo; viability increase, % at 10 µM; hit rate 0.61% among 140,000; AID 799;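 active = viability gain under doxorubicin at or above a set limit, the compound median plus 3 SD, cut at about 4.7% in these data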;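 note: MRP-1 overexpressing cells given doxorubicin 25 µM after compound pretreatment; 18-22 h compound pretreatment then 72 h with doxorubicin before readout; 0% = doxorubicin-only wells and 100% = vehicle-treated cells without doxorubicin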
ERa coact inh: ER-alpha (human) coactivator binding inhibition; P03372; TR-FRET ER-alpha LBD / SRC-1 peptide, estradiol-bound; inhibition, % at 25.6 µM; hit rate 1.7% among 86,000; AID 629; in the data active = inhibition above about 50%;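 note: 0% = receptor plus peptide control and 100% = peptide only without receptor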
MRP resist rev: reverses drug resistance mediated by MRP | H69AR cells + 2 uM doxorubicin, CellTiter-Glo, 72 h | differential viability (reversal), % at 10 µM | hit rate 0.04% among 85,000 | AID 602;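 active = viability drop by adding the cancer drug above about 55%, with treated viability meeting a 40% cutoff, limit read from the data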;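 note: viability without doxorubicin minus viability with 2 µM doxorubicin for each compound; larger differential means the compound sensitizes cells more to doxorubicin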
ERa coact pot: ER-alpha (human) coactivator binding potentiation | P03372 | TR-FRET ERalpha-LBD/SRC-Cy5 coactivator binding, 2 h; 100 = basal binding, no effect | coactivator binding (% of control), % at 25.6 µM | AID 639 | hit rate 1.3% among 86,000; in the data active = activity above about 200%;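 note: binding measured in presence of low estradiol as agonist stimulus; 0% = peptide alone without receptor and 100% = receptor with peptide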
* marks the source's active call; other numbers are inactive results; x = no result given; [ ] = dose if it differs, or a comment.

SMILES | ERb coact inh | Smad3 inh | MRP-1 activ | ERa coact inh | MRP resist rev | ERa coact pot
Cc1ccc(-n2c(SCC(=O)N3Cc4ccccc4CC3C(=O)O)nnc2-c2cccnc2)c(C)c1 (stereo not given) | x | x | 1 | x | x | x
CN(C)S(=O)(=O)c1ccc(Nc2ccc(O)c3c2C(=O)c2c([N+](=O)[O-])ccc(O)c2C3=O)cc1 | x | 30 | x | x | x | x
N#CCSc1nnc2sc3ccccc3n12 | 9 | -6 | -1 | 87*[fluorescence artefact?] | 5 | 65
COC(=O)N/N=C\c1ccc(-c2cc(Cl)c(Cl)cc2Cl)o1 | x | x | 4 | x | x | x
CN(C)CCCN=c1c2ccccc2n(C)c2[nH]c(=O)n(C)c(=O)c12 | x | -1 | x | x | x | x
O=C(COc1ccccc1)Nc1cccc(-c2nnc(-c3ccccc3)o2)c1 | 10 | 0 | x | 2 | -3 | 125
CCOC(=O)c1c(NC(C)=O)sc2c(O)c(CN3CCN(CC)CC3)ccc12 | 44 | 14 | -2 | 54*[fluorescence artefact?] | -13 | 200
Cc1cccc(N2CCN(c3nnnn3-c3ccccc3)CC2C)c1 (stereo not given) | 0 | 0 | 1 | 1 | -2 | 104
CCCn1cnc2c(SCC(=O)O)nc(N)nc21 | x | -3 | x | x | x | x
c1ccc(-c2noc(-c3ccc4ccccc4c3)n2)nc1 | -3 | -9 | -4 | 3 | -21 | 113
Cc1cc(C)n2nc(C(=O)Nc3ccc4c(c3)OCO4)nc2n1 | 49 | 7 | 0 | 59*[fluorescence artefact?] | 0 | 48
Nc1ncnc2nc(N3CCN(CCO)CC3)[nH]c12 | x | -2 | x | x | x | x
CCCOc1ccc(/C=C/C(=O)Nc2ccc([N+](=O)[O-])cc2)cc1 | x | x | -1 | x | x | x
CCCn1c(=N)c(C#N)cc2c(=O)n3ccccc3nc21 | x | x | -3 | x | x | x
CCOC(=O)CCC(NC(=O)c1ccc(NCN2C(=O)c3ccccc3C2=O)cc1)C(=O)OCC (stereo not given) | 3 | 1 | 0 | 2 | -8 | 109
O=C1CN(C(=O)c2cccs2)c2ccccc2N1 | 14 | 8 | -1 | 2 | -20 | 966*[fluorescence artefact?]
Cc1oc(-c2ccc(F)cc2)cc1-c1nn2c(-c3ccoc3C)nnc2s1 | 63* | 0 | x | 79*[fluorescence artefact?] | 6 | 67
COc1ccc(Cl)cc1NC(=O)CSc1nnc(COc2ccccc2)n1C | -2 | -3 | 2 | -10 | -20 | 121
O=C(O)c1c[nH]c2c(ccc3[nH]cc(C(=O)O)c(=O)c32)c1=O | x | 93* | x | x | x | x
COc1ccc(NC(=O)Nc2ccc(N(C)C)cc2)cc1 | 52*[fluorescence artefact?] | 6 | 1 | 28 | -13 | 75
COc1ccc(Cc2nn3c(-c4ccccc4OC)nnc3s2)cc1 | -4 | -2 | -1 | -10 | -22 | 93
COc1ccc(NC(=O)CCCC2CCCCC2)cc1S(=O)(=O)N1CCCCC1 | x | x | 5.7* | x | x | x
Cc1ccccc1OCC(=O)N/N=C/c1cccn1C | 12 | -12 | -3 | -1 | 0 | 100
C=CCn1c(Cc2cccs2)nnc1SCC(=O)Nc1ccc(C(=O)OCC)cc1 | -1 | -4 | -3 | -2 | 12 | 112
Cc1cccn2c(=O)c3cc(C(=O)NCc4ccco4)c(=N)n(CCc4ccccc4)c3nc12 | 59* | 15 | x | 93*[fluorescence artefact?] | 3 | 55
SMILES | ERb coact inh | Smad3 inh | MRP-1 activ | ERa coact inh | MRP resist rev | ERa coact pot
CCCCCCn1c(O)c(/C=C2\C=NN=C2c2ccccc2)sc1=S | x | x | 5.3* | x | x | x
COc1ccccc1OC1=NS(=O)(=O)c2ccccc21 | 3 | 16 | 0 | 78*[fluorescence artefact?] | -20 | 16
CCOc1cc(C=O)ccc1OCCSc1ccc(Cl)cc1 | x | x | -2 | x | x | x
CCOC(=O)c1c(C)[nH]c2cc(Br)c(O)cc12 | -10 | 1 | -2 | -1 | -6 | 110
CCCCn1c(CN2C(=O)c3ccccc3C2=O)nc2ccccc2c1=O | 51*[fluorescence artefact?] | -17 | -2 | 58*[fluorescence artefact?] | -8 | 179
O=C1NC(=O)C2(COC3(CCCC3)OC2)S1 | 10 | 6 | 4.8* | 10 | -1 | 74
C[C@]12CC[C@@H]3c4ccc(O[C@@H]5O[C@H](C(=O)O)[C@@H](O)[C@H](O)[C@H]5O)cc4CC[C@H]3[C@@H]1C[C@@H](O)[C@@H]2O | 10 | 2 | x | -8 | -13 | 429*
O=C(c1cnccn1)N1CCc2ccccc21 | 97*[fluorescence artefact?] | 11 | 0 | 79*[fluorescence artefact?] | -3 | 23
CCn1c2ccccc2c2nnc(NCCCO)nc21 | x | -5 | x | x | x | x
COCCCn1c2nc3ccccc3nc2c2c(=O)n(Cc3ccc(Cl)cc3)cnc21 | 38 | 6 | -4 | 56*[fluorescence artefact?] | -11 | 104
O=C(NCc1ccco1)c1ccc(S(=O)(=O)N2CCOCC2)cc1 | 56*[fluorescence artefact?] | -8 | -3 | 70*[fluorescence artefact?] | 9 | 37
CCOC(=O)C1=C(N)n2c(s/c(=C\c3cccnc3)c2=O)=C(C(=O)OC)C1c1cccnc1 (stereo not given) | 19 | 38 | x | 72*[fluorescence artefact?] | -19 | 266*[fluorescence artefact?]

Screens (PubChem)
